SENP6 block: inhibitors of human SENP6 protease. 330,000 compounds, 1.8% hits. Recombinant SENP6 catalytic domain, aminoluciferin luminescence. inhibition, % at 10 µM;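 active = inhibition above about 50% at the single tested dose, limit read from the data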;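 note: plate controls were DMSO wells with enzyme for no effect and DMSO wells lacking enzyme for full effect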
HSP90 refold inh: blocks HSP90-mediated luciferase refolding in reticulocyte lysate; Rabbit reticulocyte lysate, luciferase refolding luminescence, 3 h; inhibition, % at 5.6 µM; 290,000 compounds, 0.91% hits; AID 1789;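 active = inhibition above the screen-wide mean plus 3 SD, computed separately per campaign, cut at about 16% in these data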;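 note: 0% = DMSO wells and 100% = 60 µM geldanamycin wells; inhibitors lower the luminescence because luciferase stays unfolded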
SENP8 block-1: blocks the human protease SENP8; Q96LD8; purified SENP8, Z-RLRGG-aminoluciferin cleavage, luminescence; inhibition, % at 10 µM; 330,000 compounds, 1.2% hits; in the data active = inhibition above about 50%
SENP7 block: blocks the human protease SENP7 | recombinant SENP7, Z-RLRGG-aminoluciferin luminescence, 40 min | inhibition, % at 5 µM | 330,000 compounds, 1.5% hits;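 active = inhibition above about 50% at the single test dose, limit read from the data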;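 note: plate controls were DMSO with enzyme for no effect and no enzyme buffer wells for full effect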
Target sequence (Q9BQF6 706-1050 limits assumed): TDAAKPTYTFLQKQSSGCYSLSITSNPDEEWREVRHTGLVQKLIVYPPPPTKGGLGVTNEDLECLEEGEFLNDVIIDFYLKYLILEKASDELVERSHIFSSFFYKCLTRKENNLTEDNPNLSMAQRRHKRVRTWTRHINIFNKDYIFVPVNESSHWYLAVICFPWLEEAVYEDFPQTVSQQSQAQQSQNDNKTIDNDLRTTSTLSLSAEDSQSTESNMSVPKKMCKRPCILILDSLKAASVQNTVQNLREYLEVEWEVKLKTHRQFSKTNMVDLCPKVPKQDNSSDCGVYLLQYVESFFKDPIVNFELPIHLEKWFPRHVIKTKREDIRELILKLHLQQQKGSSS
SENP8 block-2: inhibitors of human SENP8 protease; Q96LD8; recombinant SENP8, Nedd8 substrate fluorescence; inhibition, % at 20 µM; 360,000 compounds, 0.64% hits; in the data active = inhibition mostly above about 40%, no sharp cut-off; inactive = mostly below about 27%
SENP8 conf: confirmation of human SENP8 protease inhibitors. shares compounds with SENP7 block. Recombinant SENP8, Z-RLRGG-aminoluciferin luminescence, 60 min. inhibition, % at 12.5 µM. 6,200 compounds, 40% hits;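 active = mean inhibition across replicates above about 50%, limit read from the data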
SENP6 conf: confirmation of human SENP6 protease inhibitors. shares compounds with SENP7 block. recombinant SENP6, Z-RLRGG-aminoluciferin luminescence. inhibition, % at 12.5 µM. 6,200 compounds, 58% hits. AID 488915
SENP7 conf: confirmation of human SENP7 protease inhibitors; shares compounds with SENP7 block; recombinant SENP7, Z-RLRGG-aminoluciferin luminescence, 40 min; inhibition, % at 12.5 µM; 6,200 compounds, 69% hits
Casp3 select: caspase-3 inhibition (SENP selectivity assay) | shares compounds with SENP7 block | purified caspase-3, Z-DEVD-aminoluciferin luminescence, 60 min | inhibition, % at 12.5 µM | 6,200 compounds, 60% hits | AID 488918;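 active = mean inhibition above about 50%, limit read from the data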;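 note: plate controls were enzyme with DMSO for no effect and wells without caspase-3 for full effect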
Target sequence (P42574 28-227 limits assumed): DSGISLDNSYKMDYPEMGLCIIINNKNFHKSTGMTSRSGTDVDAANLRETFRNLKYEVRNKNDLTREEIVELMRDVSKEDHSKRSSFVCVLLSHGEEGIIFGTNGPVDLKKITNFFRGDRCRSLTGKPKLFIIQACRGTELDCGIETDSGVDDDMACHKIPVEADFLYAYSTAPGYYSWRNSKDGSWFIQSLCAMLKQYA
Luc interf: interferes with luciferase luminescence in SENP counter-screen | shares compounds with SENP7 block | Pre-incubated SENP8/Z-RLRGG-aminoluciferin, luciferase luminescence interference | inhibition, % at 12.5 µM | 6,200 compounds, 39% hits;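 active = mean inhibition above about 50% when retested at one dose, limit read from the data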;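 note: plate controls were DMSO wells with completed reaction for no effect and substrate without enzyme for full effect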
An asterisk follows results filed as active; i = inactive; . = not tested or not shown. Sampled rows, rich in hits. Any-hit rate of the full collection: about 2.7%.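 Rule for the calls, unless noted: active = mean inhibition above about 50% in the one-dose retest (limit read from the data); inactive = the rest.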

SMILES	SENP6 block	HSP90 refold inh	SENP8 block-1	SENP7 block	SENP8 block-2	SENP8 conf	SENP6 conf	SENP7 conf	Casp3 select	Luc interf
COc1ccc(NC(=O)CS(=O)CC(=O)Nc2ccc(F)cc2F)cc1 (configuration not stated)	4	-2	4	0	11	.	.	.	.	.
Cc1nc(NNC(=O)c2ccc([N+](=O)[O-])cc2)cc(-c2ccccc2)n1	-12	7	2	0	17	.	.	.	.	.
O=C1Nc2ccccc2S/C1=C/c1cccs1	-14	-8	-24	-9	-2	.	.	.	.	.
COCC(C)NC(=O)c1nn(Cc2ccccc2)c(=O)c2ccccc12 (configuration not stated)	61*	-4	0	5	8	-6	-6	2	11	6
COc1ccc(/C=N/Nc2nc(=O)[nH]nc2C)cc1[N+](=O)[O-]	23	-4	-11	16	23	.	.	.	.	.
COc1cc(Cl)c(NC2=CC(=O)C(=O)c3ccccc32)c(OC)c1	-12	.	75*	60*	i	1	90*	74*	8	0
COc1cc(/C=C2/C(=O)N(c3cccc(Br)c3)N=C2C)cc(OC)c1O	-14	-2	2	54*	61*	8	16	7	4	6
O=C(Oc1ccc2ccc(O)cc2c1)c1ccccc1Cl	89*	-4	74*	70*	12	-20	76*	91*	34	67*
COc1ccccc1-c1noc2ncnc(Nc3ccccc3C)c12	-13	-3	-14	-8	-32	.	.	.	.	.
CCCCNC(=O)Nc1cnn(CC)c1C(N)=O	1	-4	1	-3	19	.	.	.	.	.
N/C(=N\OC(=O)c1ccc(Cl)cc1[N+](=O)[O-])c1ccccn1	59*	9	53*	51*	3	38	43	77*	77*	4
COc1cc(OC)cc(C(=O)Nc2cccc(NC(C)=O)c2)c1	-18	-1	-15	10	13	.	.	.	.	.
CCc1ccc(/C=C2/SC(=S)N(CCC(=O)Nc3ccc(C(=O)O)cc3)C2=O)cc1	22	3	85*	75*	22	12	11	2	3	-1
Cn1c(NC(=O)c2ccc(F)cc2)nc2ccccc21	80*	0	65*	78*	-36	46	75*	95*	86*	17
O=C(Nc1cccnc1)c1ccc2ccccc2c1O	94*	10	85*	88*	-496	93*	92*	100*	93*	87*
CCn1cc(C2=NC(C)(C)CO2)c2ccccc21	-8	1	0	-4	8	.	.	.	.	.
Cc1nnc(NC(=O)c2ccc3ccccc3c2)s1	12	-1	-1	58*	-20	-5	-2	-1	12	-2
O=C(/C=C\c1ccccc1)Nc1nccs1	83*	4	61*	88*	5	59*	61*	95*	88*	19
FC(F)(F)c1nnc2ccc(NCn3nnc4ccccc43)nn12	-11	-3	-10	-1	15	.	.	.	.	.
COc1cccc(NC(=O)c2nnn(CCc3ccccc3)c2N)c1	72*	-1	64*	76*	2	76*	75*	93*	75*	62*
c1ccc(N(c2ccccc2)c2nc(N3CCCC3)nc(-n3ccnc3)n2)cc1	-16	1	-15	-9	5	.	.	.	.	.
O=C(c1ccoc1)N1CCC2(CC1)Oc1ccc(Cl)cc1C(=O)C21CC(c2cccnc2)=NO1 (configuration not stated)	-9	.	-17	-7	3	.	.	.	.	.
Cc1ccc(C)c(C(=O)CSc2nnnn2C(C)C)c1	-20	0	-8	-3	-3	.	.	.	.	.
Cc1ccc(-c2nc(CS(=O)CC(=O)NCCN(CC(C)C)CC(C)C)c(C)o2)cc1 (configuration not stated)	-4	-2	7	6	12	.	.	.	.	.
Cn1ccnc1SCC(=O)c1ccc(O)cc1	55*	0	26	40	18	21	16	67*	80*	52*
SMILES	SENP6 block	HSP90 refold inh	SENP8 block-1	SENP7 block	SENP8 block-2	SENP8 conf	SENP6 conf	SENP7 conf	Casp3 select	Luc interf
COc1ccc(-c2[nH]nc3oc(=O)c(CCO)c(C)c23)cc1	-16	-5	-4	-5	-49	.	.	.	.	.
C/C(=N\OC(=O)c1ccc(F)cc1)c1nccs1	74*	3	35	84*	9	22	25	50*	56*	21
Cc1nn(-c2ccc(Cl)cc2Cl)c(=O)c2ccccc12	-10	-5	2	-4	12	.	.	.	.	.
Cc1ccc(NC(=O)c2cc(-c3cccs3)on2)cc1C	-12	0	-23	18	-2	.	.	.	.	.
CCOC(=O)c1cnc(SCC(=O)c2ccccc2)nc1N	81*	4	56*	78*	12	14	23	28	26	31
O=C(CSc1nnc(NC(=O)c2ccccc2F)s1)Nc1ccccc1F	80*	0	69*	61*	-81	47	79*	91*	87*	13
O=C(Nc1cccc(-c2ccc(N3CCOCC3)nn2)c1)c1ccccc1Cl	23	.	6	26	-7	.	.	.	.	.
Clc1ccc(-c2csc(-c3ccno3)n2)cc1	44	0	20	58*	-23	-5	10	36	35	9
O=C(Nc1nc2ccccc2[nH]1)c1ccccc1O	88*	10	82*	92*	-286	12	80*	64*	92*	2
CCOC(=O)C1CCN(C(=O)CNC(=O)c2nn(-c3ccc(OC)cc3OC)c(=O)c3ccccc23)CC1	-16	-3	-4	1	-17	.	.	.	.	.
CNC(=S)N(CCCn1ccnc1)Cc1c(F)cccc1Cl	-14	5	-3	3	3	.	.	.	.	.
CCCCC1CCC(c2nc(-c3ccccn3)no2)CC1 (configuration not stated)	72*	12	54*	41	17	11	28	1	25	26
CC(C)OCCCNC1=C(Cl)C(=O)c2ccccc2C1=O	62*	6	22	17	68*	25	51*	15	18	15
COc1ccccc1N(CC(=O)Nc1ccc(S(=O)(=O)N2CCCCC2)cc1)S(C)(=O)=O	-17	-1	-5	-3	11	.	.	.	.	.
CC(C)NC1=C(Cl)C(=O)c2ccccc2C1=O	56*	10	34	-7	52*	15	45	14	26	5

Source: PubChem (several laboratories)
